Test [1] concerns the target Tyrosine-protein kinase SYK (Homo sapiens) (UniProt P43405). Conditions: at 10 µM.
For test [2], the target named is T1, Mitogen-activated protein kinase kinase kinase 7 (Homo sapiens) (UniProt O43318).
T1 sequence (whole entry): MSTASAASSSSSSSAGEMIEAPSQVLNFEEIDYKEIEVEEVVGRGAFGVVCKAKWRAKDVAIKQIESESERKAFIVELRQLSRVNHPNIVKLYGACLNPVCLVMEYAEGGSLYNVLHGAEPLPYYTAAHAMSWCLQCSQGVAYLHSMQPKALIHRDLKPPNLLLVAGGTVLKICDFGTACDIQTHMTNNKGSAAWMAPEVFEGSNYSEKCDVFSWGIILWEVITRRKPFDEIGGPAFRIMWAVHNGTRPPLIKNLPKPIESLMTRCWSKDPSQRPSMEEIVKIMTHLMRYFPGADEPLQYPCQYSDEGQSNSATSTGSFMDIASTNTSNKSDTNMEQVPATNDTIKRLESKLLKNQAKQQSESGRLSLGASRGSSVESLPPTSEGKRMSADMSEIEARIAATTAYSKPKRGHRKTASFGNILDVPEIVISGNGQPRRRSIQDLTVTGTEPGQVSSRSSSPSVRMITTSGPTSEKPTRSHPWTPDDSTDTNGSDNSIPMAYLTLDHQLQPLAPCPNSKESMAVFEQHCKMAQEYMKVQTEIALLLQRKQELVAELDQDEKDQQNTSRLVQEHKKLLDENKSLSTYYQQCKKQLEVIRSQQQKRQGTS
As to conditions: at 1 µM.

The target of test [3] is T1, Mitogen-activated protein kinase kinase kinase 7 (Homo sapiens). Conditions: at 10 µM.
Test [4] concerns the target T2, Serine/threonine-protein kinase TAO1 (Homo sapiens) (UniProt Q7L7X3).
T2 sequence (whole entry): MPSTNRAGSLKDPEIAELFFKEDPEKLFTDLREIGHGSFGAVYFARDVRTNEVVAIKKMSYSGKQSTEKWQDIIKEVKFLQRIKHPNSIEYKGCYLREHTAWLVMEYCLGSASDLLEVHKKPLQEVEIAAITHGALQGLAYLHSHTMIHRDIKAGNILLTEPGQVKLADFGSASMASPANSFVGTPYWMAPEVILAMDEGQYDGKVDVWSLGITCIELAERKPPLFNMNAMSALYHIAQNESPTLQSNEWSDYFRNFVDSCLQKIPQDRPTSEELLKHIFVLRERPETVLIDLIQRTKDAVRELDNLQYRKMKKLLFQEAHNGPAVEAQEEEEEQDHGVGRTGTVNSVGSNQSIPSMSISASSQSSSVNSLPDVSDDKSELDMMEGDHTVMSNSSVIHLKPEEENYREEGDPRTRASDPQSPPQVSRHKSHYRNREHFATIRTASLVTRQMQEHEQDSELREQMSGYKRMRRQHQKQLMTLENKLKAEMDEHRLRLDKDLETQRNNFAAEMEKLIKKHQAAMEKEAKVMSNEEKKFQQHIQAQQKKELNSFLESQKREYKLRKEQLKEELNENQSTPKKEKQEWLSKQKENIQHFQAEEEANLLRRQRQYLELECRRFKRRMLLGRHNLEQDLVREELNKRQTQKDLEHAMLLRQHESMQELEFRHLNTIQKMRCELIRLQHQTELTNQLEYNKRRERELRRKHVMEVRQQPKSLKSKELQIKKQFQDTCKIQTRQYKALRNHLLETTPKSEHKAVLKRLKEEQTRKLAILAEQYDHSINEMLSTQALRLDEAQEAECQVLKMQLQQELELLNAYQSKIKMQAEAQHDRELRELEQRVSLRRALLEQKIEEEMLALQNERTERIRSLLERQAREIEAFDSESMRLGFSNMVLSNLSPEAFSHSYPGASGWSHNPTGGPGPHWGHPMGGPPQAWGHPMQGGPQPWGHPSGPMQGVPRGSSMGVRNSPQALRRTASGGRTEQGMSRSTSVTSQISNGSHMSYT
Conditions: at 1 µM.

In test [5] the target is T2, Serine/threonine-protein kinase TAO1 (Homo sapiens). Conditions: at 10 µM.
Test [6] has as its target T3, Serine/threonine-protein kinase TAO2 (Homo sapiens) (UniProt Q9UL54).
T3 sequence (whole entry): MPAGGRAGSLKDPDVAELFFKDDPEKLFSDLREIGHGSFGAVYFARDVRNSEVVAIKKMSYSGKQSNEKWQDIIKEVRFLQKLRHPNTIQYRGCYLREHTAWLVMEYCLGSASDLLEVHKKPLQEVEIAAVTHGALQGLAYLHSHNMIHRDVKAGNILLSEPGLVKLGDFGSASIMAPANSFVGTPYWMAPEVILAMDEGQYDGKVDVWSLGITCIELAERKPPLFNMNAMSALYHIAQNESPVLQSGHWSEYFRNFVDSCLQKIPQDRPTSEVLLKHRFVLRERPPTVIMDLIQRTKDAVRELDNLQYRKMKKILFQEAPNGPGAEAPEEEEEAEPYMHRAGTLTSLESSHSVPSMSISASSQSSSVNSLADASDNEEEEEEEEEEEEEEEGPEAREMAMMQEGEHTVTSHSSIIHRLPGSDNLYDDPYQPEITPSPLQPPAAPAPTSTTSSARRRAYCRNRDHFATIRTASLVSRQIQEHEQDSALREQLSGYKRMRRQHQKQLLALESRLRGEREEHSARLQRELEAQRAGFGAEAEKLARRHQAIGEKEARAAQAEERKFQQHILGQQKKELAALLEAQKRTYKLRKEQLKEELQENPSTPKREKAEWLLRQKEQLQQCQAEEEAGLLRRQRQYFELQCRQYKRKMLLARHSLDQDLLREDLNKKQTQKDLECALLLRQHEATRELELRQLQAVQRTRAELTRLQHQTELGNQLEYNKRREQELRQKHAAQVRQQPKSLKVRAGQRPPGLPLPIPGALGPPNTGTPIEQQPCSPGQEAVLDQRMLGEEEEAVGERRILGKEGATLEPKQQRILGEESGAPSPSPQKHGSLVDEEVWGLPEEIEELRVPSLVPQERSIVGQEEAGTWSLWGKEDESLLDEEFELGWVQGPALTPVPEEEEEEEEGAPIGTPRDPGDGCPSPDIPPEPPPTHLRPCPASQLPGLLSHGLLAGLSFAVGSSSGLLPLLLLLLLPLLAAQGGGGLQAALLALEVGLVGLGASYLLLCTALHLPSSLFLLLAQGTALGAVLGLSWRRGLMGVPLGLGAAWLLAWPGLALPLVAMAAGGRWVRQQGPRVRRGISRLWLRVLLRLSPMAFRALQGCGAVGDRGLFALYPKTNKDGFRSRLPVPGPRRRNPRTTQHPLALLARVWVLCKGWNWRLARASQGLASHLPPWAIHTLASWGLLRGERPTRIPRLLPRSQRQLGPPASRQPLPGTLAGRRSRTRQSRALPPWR
Conditions: at 1 µM.

Test [7] concerns the target T3, Serine/threonine-protein kinase TAO2 (Homo sapiens). As to conditions: at 10 µM.
The target of test [8] is T4, Serine/threonine-protein kinase TAO3 (Homo sapiens) (UniProt Q9H2K8).
T4 sequence (whole entry): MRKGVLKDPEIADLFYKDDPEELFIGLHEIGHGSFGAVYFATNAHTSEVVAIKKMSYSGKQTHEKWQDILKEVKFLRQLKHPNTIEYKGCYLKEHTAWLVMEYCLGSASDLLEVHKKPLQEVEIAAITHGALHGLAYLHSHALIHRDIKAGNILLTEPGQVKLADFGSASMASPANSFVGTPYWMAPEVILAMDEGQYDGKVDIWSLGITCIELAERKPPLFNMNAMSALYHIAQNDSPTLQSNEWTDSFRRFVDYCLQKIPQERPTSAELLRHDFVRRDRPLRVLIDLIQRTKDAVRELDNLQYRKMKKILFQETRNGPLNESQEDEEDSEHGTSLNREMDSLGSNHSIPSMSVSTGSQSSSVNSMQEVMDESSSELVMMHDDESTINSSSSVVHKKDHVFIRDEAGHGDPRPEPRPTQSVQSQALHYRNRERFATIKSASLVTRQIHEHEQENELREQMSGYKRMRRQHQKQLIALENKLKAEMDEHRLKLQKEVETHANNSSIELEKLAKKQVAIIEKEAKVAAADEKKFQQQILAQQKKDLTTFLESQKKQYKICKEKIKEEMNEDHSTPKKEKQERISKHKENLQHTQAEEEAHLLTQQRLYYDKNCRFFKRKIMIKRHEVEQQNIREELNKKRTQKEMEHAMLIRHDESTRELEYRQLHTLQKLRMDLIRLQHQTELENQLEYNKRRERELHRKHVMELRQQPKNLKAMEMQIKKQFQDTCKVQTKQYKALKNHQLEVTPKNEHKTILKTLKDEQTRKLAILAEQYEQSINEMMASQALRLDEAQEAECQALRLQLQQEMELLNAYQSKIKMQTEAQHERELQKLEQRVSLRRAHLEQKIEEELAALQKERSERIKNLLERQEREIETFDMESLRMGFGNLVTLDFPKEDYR
As to conditions: at 1 µM.

Test [9] addresses T4, Serine/threonine-protein kinase TAO3 (Homo sapiens). As to conditions: at 10 µM.
In test [10] the target is T5, Serine/threonine-protein kinase TBK1 (Homo sapiens) (UniProt Q9UHD2).
T5 sequence (whole entry): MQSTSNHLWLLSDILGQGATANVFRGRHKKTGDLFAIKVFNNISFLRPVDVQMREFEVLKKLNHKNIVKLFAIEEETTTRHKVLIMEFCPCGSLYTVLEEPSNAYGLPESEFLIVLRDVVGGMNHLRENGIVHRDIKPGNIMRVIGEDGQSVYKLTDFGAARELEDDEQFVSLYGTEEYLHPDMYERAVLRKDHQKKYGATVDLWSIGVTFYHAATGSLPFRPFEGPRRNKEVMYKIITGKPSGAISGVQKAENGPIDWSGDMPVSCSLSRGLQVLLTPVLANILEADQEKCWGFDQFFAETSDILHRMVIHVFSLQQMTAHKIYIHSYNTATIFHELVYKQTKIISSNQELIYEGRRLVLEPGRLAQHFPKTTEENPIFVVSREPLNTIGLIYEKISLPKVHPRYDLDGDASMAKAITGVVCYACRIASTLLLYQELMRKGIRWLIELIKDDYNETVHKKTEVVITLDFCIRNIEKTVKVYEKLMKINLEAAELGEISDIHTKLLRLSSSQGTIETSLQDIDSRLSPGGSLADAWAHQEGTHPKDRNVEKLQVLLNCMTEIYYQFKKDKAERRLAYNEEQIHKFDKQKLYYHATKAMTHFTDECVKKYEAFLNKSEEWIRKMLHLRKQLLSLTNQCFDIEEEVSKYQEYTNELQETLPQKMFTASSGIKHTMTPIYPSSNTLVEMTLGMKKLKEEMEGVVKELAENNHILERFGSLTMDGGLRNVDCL
As to conditions: at 1 µM.

The target of test [11] is T5, Serine/threonine-protein kinase TBK1 (Homo sapiens). As to conditions: at 10 µM.
The target of test [12] is T6, TGF-beta receptor type-1 (Homo sapiens) (UniProt P36897).
T6 sequence (whole entry): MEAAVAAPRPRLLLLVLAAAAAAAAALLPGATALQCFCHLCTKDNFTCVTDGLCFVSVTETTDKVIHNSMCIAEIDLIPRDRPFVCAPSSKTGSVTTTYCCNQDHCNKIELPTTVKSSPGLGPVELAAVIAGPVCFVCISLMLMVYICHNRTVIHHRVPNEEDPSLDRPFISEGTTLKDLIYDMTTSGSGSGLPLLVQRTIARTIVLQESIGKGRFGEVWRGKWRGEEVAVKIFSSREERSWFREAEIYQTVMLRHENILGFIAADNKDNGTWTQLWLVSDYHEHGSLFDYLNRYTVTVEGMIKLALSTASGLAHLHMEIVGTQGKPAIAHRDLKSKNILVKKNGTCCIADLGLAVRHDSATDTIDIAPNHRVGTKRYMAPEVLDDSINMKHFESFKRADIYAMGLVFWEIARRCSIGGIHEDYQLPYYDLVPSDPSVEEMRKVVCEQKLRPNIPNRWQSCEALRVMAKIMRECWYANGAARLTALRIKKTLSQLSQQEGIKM
As to conditions: at 1 µM.

Test [13] addresses T6, TGF-beta receptor type-1 (Homo sapiens). As to conditions: at 10 µM.
Test [14] concerns the target Insulin-like growth factor 1 receptor (Homo sapiens) (UniProt P08069). Conditions: at 1 µM.
For test [15] the target is unchanged. As to conditions: at 10 µM.
Test [16] concerns the target T7, Inhibitor of nuclear factor kappa-B kinase subunit beta (Homo sapiens) (UniProt O14920).
T7 sequence (whole entry): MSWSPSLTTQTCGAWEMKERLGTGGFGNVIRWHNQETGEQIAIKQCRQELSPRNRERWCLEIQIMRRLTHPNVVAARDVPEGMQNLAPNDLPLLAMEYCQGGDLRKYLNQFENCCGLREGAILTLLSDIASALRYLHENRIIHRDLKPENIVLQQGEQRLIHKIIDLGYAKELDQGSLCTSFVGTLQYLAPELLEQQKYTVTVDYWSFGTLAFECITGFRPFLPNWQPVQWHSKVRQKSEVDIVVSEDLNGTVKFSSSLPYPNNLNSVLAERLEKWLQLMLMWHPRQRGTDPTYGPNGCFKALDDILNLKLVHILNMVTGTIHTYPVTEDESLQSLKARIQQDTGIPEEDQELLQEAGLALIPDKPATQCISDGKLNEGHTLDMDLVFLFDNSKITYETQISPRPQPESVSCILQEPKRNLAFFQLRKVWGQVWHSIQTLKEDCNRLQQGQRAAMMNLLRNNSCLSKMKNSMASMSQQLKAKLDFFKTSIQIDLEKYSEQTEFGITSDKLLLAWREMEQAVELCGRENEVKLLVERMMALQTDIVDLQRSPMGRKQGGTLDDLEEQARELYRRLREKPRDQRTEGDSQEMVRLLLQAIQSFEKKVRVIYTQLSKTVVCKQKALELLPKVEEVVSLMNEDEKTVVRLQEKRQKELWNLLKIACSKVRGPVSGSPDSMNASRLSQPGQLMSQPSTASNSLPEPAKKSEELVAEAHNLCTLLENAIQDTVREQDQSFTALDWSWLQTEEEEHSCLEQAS
As to conditions: at 1 µM.

Test [17] concerns the target T7, Inhibitor of nuclear factor kappa-B kinase subunit beta (Homo sapiens). As to conditions: at 10 µM.
Test [18] addresses Insulin receptor (Homo sapiens) (UniProt P06213). Conditions: at 1 µM.

We go through one compound from ChEMBL document CHEMBL2218924, “A broad activity screen in support of a chemogenomic map for kinase signalling research and drug discovery” (Biochem J, 2013).

Sequence of Insulin-like growth factor 1 receptor (Homo sapiens) (P08069 31-736 limits assumed): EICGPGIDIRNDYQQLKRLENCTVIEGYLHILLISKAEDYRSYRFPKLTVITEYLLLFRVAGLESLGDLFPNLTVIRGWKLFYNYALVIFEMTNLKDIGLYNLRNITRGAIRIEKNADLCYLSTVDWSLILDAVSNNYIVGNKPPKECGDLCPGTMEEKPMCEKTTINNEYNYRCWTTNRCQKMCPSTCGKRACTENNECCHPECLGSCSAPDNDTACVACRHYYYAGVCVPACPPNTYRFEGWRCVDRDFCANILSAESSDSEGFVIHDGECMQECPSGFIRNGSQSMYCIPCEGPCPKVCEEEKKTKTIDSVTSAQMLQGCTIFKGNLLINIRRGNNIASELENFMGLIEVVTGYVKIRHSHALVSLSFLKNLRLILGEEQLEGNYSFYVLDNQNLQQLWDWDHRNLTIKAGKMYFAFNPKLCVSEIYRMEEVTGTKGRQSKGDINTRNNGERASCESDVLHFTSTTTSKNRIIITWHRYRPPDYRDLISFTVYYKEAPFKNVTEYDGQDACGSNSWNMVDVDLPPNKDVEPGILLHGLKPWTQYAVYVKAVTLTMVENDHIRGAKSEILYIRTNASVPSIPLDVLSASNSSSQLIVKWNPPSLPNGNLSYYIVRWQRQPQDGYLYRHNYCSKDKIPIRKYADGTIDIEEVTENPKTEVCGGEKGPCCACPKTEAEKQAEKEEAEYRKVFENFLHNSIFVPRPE
Sequence of Insulin-like growth factor 1 receptor (Homo sapiens) (P08069 741-1367 limits assumed): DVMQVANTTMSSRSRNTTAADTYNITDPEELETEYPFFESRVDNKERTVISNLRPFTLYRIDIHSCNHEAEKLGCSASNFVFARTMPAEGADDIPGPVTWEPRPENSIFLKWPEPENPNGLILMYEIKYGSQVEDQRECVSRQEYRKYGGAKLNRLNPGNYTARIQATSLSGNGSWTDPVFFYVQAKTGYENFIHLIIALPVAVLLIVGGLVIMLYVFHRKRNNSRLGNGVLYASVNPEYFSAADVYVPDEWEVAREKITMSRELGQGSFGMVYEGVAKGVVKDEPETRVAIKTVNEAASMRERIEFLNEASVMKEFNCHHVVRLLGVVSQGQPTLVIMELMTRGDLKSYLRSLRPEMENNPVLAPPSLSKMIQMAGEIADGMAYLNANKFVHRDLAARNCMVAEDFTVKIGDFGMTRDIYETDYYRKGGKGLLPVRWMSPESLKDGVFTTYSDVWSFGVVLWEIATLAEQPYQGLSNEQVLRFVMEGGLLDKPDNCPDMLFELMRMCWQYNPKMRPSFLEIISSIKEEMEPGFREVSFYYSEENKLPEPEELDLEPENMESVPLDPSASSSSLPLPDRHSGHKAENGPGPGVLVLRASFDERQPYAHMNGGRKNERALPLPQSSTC
Sequence of Insulin receptor (Homo sapiens) (P06213 28-758 limits assumed): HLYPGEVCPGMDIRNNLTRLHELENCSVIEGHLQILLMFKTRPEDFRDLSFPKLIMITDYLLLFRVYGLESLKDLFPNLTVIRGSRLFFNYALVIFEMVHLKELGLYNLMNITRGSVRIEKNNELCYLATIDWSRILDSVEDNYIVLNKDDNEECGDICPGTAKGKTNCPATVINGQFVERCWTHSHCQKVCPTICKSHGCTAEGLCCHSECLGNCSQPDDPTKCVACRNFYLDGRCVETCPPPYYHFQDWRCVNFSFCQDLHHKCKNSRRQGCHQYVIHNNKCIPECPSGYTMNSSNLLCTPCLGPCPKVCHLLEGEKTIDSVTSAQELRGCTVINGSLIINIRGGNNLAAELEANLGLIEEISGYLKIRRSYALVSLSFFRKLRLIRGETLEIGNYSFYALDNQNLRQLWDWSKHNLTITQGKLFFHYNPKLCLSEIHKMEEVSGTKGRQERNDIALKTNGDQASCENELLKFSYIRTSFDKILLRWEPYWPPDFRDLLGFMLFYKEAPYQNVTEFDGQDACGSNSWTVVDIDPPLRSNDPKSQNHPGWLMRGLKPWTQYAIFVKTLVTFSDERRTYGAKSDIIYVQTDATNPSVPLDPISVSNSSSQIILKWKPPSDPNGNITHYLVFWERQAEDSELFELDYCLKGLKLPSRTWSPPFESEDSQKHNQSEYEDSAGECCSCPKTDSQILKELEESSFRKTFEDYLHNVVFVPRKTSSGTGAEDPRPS
Sequence of Insulin receptor (Homo sapiens) (P06213 763-1382 limits assumed): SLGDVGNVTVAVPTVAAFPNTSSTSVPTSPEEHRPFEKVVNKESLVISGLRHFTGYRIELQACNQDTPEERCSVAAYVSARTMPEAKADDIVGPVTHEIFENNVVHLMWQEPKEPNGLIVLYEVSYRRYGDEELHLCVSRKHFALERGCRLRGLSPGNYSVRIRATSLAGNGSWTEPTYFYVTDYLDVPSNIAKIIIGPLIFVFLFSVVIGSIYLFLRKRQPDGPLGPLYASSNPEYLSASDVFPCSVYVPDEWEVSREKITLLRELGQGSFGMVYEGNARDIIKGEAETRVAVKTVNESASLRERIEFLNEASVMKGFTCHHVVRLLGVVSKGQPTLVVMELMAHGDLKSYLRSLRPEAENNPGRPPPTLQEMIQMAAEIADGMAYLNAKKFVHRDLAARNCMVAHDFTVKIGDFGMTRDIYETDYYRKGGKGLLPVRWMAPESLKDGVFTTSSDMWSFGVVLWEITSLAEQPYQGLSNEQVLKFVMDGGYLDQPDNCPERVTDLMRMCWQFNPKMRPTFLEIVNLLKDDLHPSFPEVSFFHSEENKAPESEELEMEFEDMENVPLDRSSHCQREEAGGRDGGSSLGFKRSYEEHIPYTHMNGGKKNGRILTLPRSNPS

Turning to `CCN(CC)C(=O)c1ccc(Nc2nc(OCC3CCCCC3)c3nc[nH]c3n2)cc1`, the residual activity amounted to 13% in test [1]; 47% in test [2]; 7% in [3]; 52% in test [4]; 10% in test [5]; 51% in test [6]. In addition, the residual activity stood at 6% in test [7]; 70% in test [8]; 16% in test [9]; 15% in [10]; 2% in [11]; 82% in test [12]. For the same compound, the residual activity in test [13] was found to be 50%; in test [14], 70%; in [15], 16%; in [16], 94%; in [17], 69%; in test [18], 95%.
